Screening data from PubChem.
This is a sample that favours compounds with a hit; in the whole collection about 2.7% have one here.
KKLEB tox – counter-screen for CF NF-kB inhibitors: cytotoxicity. KKLEB CF airway cells viability, ATPlite luminescence, overnight; stronger effect = lower value; cells stimulated with P. aeruginosa culture filtrate. activity change (cytotoxicity), % at 5 µM. actives 0.36% (n = 360,000);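 active = corrected activity change at or below -50% at 5 µM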
CF NFkB block – cystic fibrosis NF-kB activation inhibition. KKLEB NF-kB-GFP reporter, PAF-induced, GFP fluorescence overnight. inhibition, % at 5 µM. actives 0.86% (n = 360,000);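 active = at least 50% inhibition at 5 µM, scaled per plate between neutral and stimulator controls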;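 also: PAF is a Pseudomonas aeruginosa culture filtrate used as stimulus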
HIF-2a inh – inhibitors of HIF-2a | 786-0 RCC cells HIF-2a reporter, luciferase luminescence, overnight | inhibition, % at 18.8 µM | actives 0.72% (n = 360,000) | AID 624352;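 active = inhibition of the luminescence signal of 40% or more relative to plate controls, in a single-dose primary screen at 18.75 µM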
TRPM1 prom inh – reduces MITF-dependent TRPM1 promoter luciferase signal | SK-MEL-5 TRPM1 promoter luciferase, 24 h | inhibition, % at 12.5 µM | actives 0.83% (n = 330,000) | AID 488899;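 active = mean inhibition across replicates of 60% or more, whatever share of single replicates reaches that level; inconclusive = some that reach 60%, reason not given; inactive = mean inhibition across replicates below 60%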
Peg3 prom inh-1 – Peg3 promoter activity inhibition; HeLa PEG-Prom luciferase reporter, luminescence, overnight; inhibition, % at 20 µM; actives 1.7% (n = 360,000);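 active = inhibition of at least 50% at 20 µM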
Shn3 inh set2 – Schnurri-3 reporter inhibition in Clone20 osteoblasts | Clone20 osteoblast Shn3 3'UTR firefly luciferase, 24 h | AID 588674 | inhibition, % at 12.5 µM | actives 0.52% (n = 360,000);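 active = mean inhibition of at least 75% with every replicate also reaching 75%; inconclusive = mean inhibition at least 75% but some replicate below; inactive = mean inhibition below 75%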
Peg3 prom inh-2 – confirmation of Peg3 promoter inhibitors. actives 84% (n = 1,300). AID 602417. shares compounds with Peg3 prom inh-1. HeLa PEG-Prom luciferase reporter, luminescence, overnight. inhibition, % at 20 µM;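 active = at 20 µM dose, 40% or more inhibition averaged across four replicates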
Hits are given with their value; – = inactive; ? = inconclusive; · = not tested or not shown; ! = not confirmed by another sample.

SMILES | KKLEB tox | CF NFkB block | HIF-2a inh | TRPM1 prom inh | Peg3 prom inh-1 | Shn3 inh set2 | Peg3 prom inh-2
COCCn1c(=NC(=O)c2ccc(S(=O)(=O)N3CCc4ccccc4C3)cc2)sc2cc(S(N)(=O)=O)ccc21 | – | – | – | – | – | – | ·
Cc1cc(C)c(CN2CCN(CCCn3cnc(C(=O)Nc4ccc(C)c(C)c4)n3)CC2)c(C)c1 | – | – | – | 84.2 | 97.9 | – | 96.6
CC(C)CC1C(=O)N(Cc2cn(Cc3ccco3)nn2)CCS(=O)(=O)N1Cc1ccc(-c2ccc(F)cc2)cc1 (centres undefined) | – | – | – | · | 64 | – | 62
NS(=O)(=O)c1ccc(CCNC(=O)c2ccc3c(=O)n4c(nc3c2)CCCCC4)cc1 | – | – | – | – | – | – | ·
CCN(CC)c1cccc(OC(=O)c2cccnc2Cl)c1 | – | – | – | – | – | – | ·
CC(=O)Nc1ccc(S(=O)(=O)N(Cc2cccnc2)Cc2cc3ccccc3[nH]c2=O)cc1 | – | 81.3 | – | – | 55.7 | – | 45.7
O=C(C1CC(=O)N(C2CCCCC2)C1)N1CCc2ccccc21 (centres undefined) | – | – | – | – | – | – | ·
COc1cc(/C=C/c2ccc3cccc(O)c3n2)cc(Br)c1OC | – | – | – | – | – | – | ·
COc1ccc(-n2nc3c(c2NC(=O)COc2ccccc2F)CS(=O)(=O)C3)cc1 | – | – | – | – | – | – | ·
COC(=O)C1=C(C)N(Cc2ccccc2)C(=NCc2cccc(Cl)c2)N[C@H]1c1ccccc1 | – | – | – | – | 101.2 | – | 98.0
CC1=CC(C)[C@H](/C=N/n2c(=O)[nH]c3c([nH]c4ccc(C)cc43)c2=O)C(C)C1 (some centres undefined) | – | – | – | – | 61.5 | – | –
Cc1ccc(NC(=O)CSc2ncnc3ccccc23)cc1S(=O)(=O)N1CCCCC1 | – | – | – | – | – | – | ·
CCOC(=O)c1ccc2ncc(C(=O)OCC)c(NCCN(C)C)c2c1 | – | – | – | – | 55.0 | – | 55.3
COc1cc(/C=N/NC(=O)CSc2cc(C)c(Br)cc2C)ccc1O | – | – | – | – | – | – | ·
COC(=O)c1ccc(N2CCN(c3ccccc3)CC2)nc1 | – | – | – | – | – | – | ·
Cc1cc(C)cc(NC(=O)C2CCCN2S(=O)(=O)c2ccc3c(c2)n(C)c(=O)c(=O)n3C)c1 (centres undefined) | – | – | – | – | – | – | ·
N/C(=N\OC(=O)c1ccccc1)C(Cc1ccccc1)C(=O)NOC(=O)c1ccccc1 (centres undefined) | – | – | – | 62 | 99 | – | 99
CC(=O)c1ccc(Nc2nc(C(N)Cc3ccc(Cl)cc3)cs2)cc1 (centres undefined) | – | – | – | · | 56 | – | 72
Cc1c(CCOC(=O)C23CC4CC(CC(C)(C4)C2)C3)sc[n+]1CC(=O)c1ccccc1 | – | – | – | – | 54.1 | – | 90.5
COc1ccc(-c2nc(NC(=O)c3n[nH]c(=O)c4ccccc34)sc2C)cc1 | – | – | – | – | 60 | – | 48
CCOC(=O)CN(C(=O)CSc1nnc2c(n1)[nH]c1ccc(F)cc12)c1ccccc1 | – | – | – | – | 56.3 | – | 49.0
CN1CCC(N(C)S(=O)(=O)c2ccc(NC(=O)COc3ccc(Br)cc3Cl)cc2)CC1 | – | – | – | – | 70.8 | – | 70.6
CC(=O)CCc1ccc(Oc2nc(-c3cccnc3)nc3ccccc23)cc1 | – | – | – | – | 66.0 | – | –
CC1CCCCN1S(=O)(=O)c1ccc(C(=O)N(CCCN(C)C)c2nc3ccc(Br)cc3s2)cc1 (centres undefined) | – | – | – | 95 | 81 | – | 93
COc1cc(/C=C/[N+](=O)[O-])ccc1OC(=O)/C=C/c1ccc(F)cc1 | – | – | – | – | 103 | – | 52
SMILES | KKLEB tox | CF NFkB block | HIF-2a inh | TRPM1 prom inh | Peg3 prom inh-1 | Shn3 inh set2 | Peg3 prom inh-2
O=C1NC[C@@H](CCCCN2C[C@H](Cc3ccc(O)cc3)N(CCC3CCCCC3)C(=O)C2=O)N(CCc2ccc(O)cc2)C1=O | · | · | – | · | · | · | ·
CCOc1ccc(C(=O)COC(=O)Cn2[nH]c(=O)c3ccccc3c2=O)cc1 | – | – | – | · | – | – | ·
COc1cccc2c1C(=N)c1c(O)c3c(c(O)c1C2=O)CC(O)(C(C)=O)CC3OC1CC(N)C(O)C(C)O1 (centres undefined) | – | – | – | 92 | 98 | 92 | 96
CN=c1scc(-c2cccs2)n1/N=C/c1ccccc1O | -69.3 | – | 90.1 | 86.9 | 90.9 | 89.8 | 94.7
CC(=Nc1ccccc1)C1=C(O)C(CC(C)C)NC1=O (centres undefined) | – | – | – | – | – | – | ·
O=C(N/N=C(\c1ccccc1)c1ccccn1)c1cccc([N+](=O)[O-])c1 | – | – | – | 83 | 51 | 92 | 62
NC(=O)c1cc([N+](=O)[O-])ccc1NCc1ccc(N)cc1 | – | – | 93 | 79 | 81 | – | 78
CCO[C@@H]1OC(C(=O)N2CCOCC2)=C[C@H](C(C)(C)C)[C@H]1CCCO | – | – | – | – | – | – | ·
CC(C)n1nc(C(=O)Oc2cccc(Cl)c2Cl)c2ccccc2c1=O | – | – | – | – | – | – | ·
COc1ccc(CNn2c(-c3cccc(C)c3)nc3ccccc3c2=O)cc1OC | – | – | – | – | 57 | – | –
O=C1CCN(S(=O)(=O)c2ccccc2)C2CCCCC12 (centres undefined) | – | – | – | – | – | – | ·
N#CCCN(C(=O)COC(=O)CCc1nc2ccccc2c(=O)[nH]1)c1ccccc1F | – | – | – | – | – | – | ·
CC(C)(C)C(=O)Nc1nnc(SCC(=O)Nc2nccs2)s1 | – | – | – | – | – | – | ·
CC(=O)n1cc(C2CC(=O)OC3=C2CC(=O)C(C)(C)C3)c2ccccc21 (centres undefined) | – | – | – | · | – | – | ·
CCc1ccc2c(c1)Sc1ccccc1CC2N1CCN(C)CC1 (centres undefined) | – | – | – | – | 55 | – | 77
C[C@H](CO)N1C[C@H](C)[C@@H](CN(C)C(=O)Nc2ccc3c(c2)OCO3)Oc2ccc(NC(=O)NC3CCCCC3)cc2C1=O | – | – | – | – | – | – | ·
Clc1ccccc1-c1cnc2sc(NCc3ccc4c(c3)OCO4)nn12 | – | – | – | · | 66 | – | –
O=C1C(=C2SCCCS2)CC/C1=C\c1ccc(F)cc1 | -78.0 | – | 64.8 | – | 85.7 | – | 42.9
CC(C)c1ccc(NC(=O)C2(C)Cc3c(-c4ccc5c(c4)OCO5)ccnc3O2)cc1 (centres undefined) | – | – | – | · | – | – | ·
COc1ccc2c(c1)C(C)=CC(C)(C)N2S(=O)(=O)c1ccc(C)cc1 | – | – | – | – | – | – | ·
COc1ccc(C(=O)Nc2cccc(OC)c2)cc1 | – | – | – | – | – | – | ·
CC1CCN(c2nc3ccc(C(=O)O)cc3s2)CC1 | – | – | 89 | 90 | 106 | – | 87
